The whole screen tested about 100,000 compounds, of which about 770 (0.77%) were called active. No stated cut-off is given here; in the data, active means inhibition above about 50%; inactive means the rest. What follows is part of a selection rich in actives, with near analogues and random picks from the rest.
What follows are compounds tested against Gag-Pol polyprotein (Human immunodeficiency virus type 1 group M subtype B (isolate HXB2)) (UniProt P04585) (assay: RNase H inhibition, HIV 1 Gag Pol polyprotein, FRET biochemical assay, screening (AID 372)). Conditions: HIV-1 RT RNase H, FRET RNA/DNA substrate fluorescence; at 10 µM; active compounds read high.

Row | Compound | inhibition
1 | COc1cccc(NC(=O)Nc2nnc(-c3ccccc3SCc3ccccc3F)s2)c1 | 23% (inactive)
2 | CCC(=O)Nc1ccc(NC(=O)COc2ccc(Cl)cc2Cl)cc1 | 27% (inactive)
3 | O=C(N/N=C/c1ccccc1Cl)c1cccc(Cl)c1 | 8% (inactive)
4 | COc1ccc(C(=O)NC(=S)Nc2ccc(Cl)cn2)cc1Br | 23% (inactive)
5 | O=[N+]([O-])c1ccc(-c2ccc(/C=N/n3cnnc3)o2)c(Br)c1 | 12% (inactive)
6 | CCOc1cccc(N2C(=O)NC(=O)/C(=C\c3cn(CC(=O)OC)c4ccccc34)C2=O)c1 | 0% (inactive)
7 | O=C1C=CC(=O)N1c1ccc(-c2cc(-c3ccccc3)nc(-c3ccc(N4C(=O)C=CC4=O)cc3)n2)cc1 | 54% (active)
8 | CCc1ccc(N2C(=O)NC(=O)/C(=C\c3ccc(I)o3)C2=O)cc1 | 11% (inactive)
9 | Cc1cc(C)c2c(=O)[nH]c(SCC(=O)c3ccc(F)cc3)nc2n1 | 11% (inactive)
10 | CC(=O)NN1C(=O)/C(=C\c2ccc(I)o2)SC1=S | 0% (inactive)
11 | COc1ccc(Nc2ccc(C(F)(F)F)cc2[N+](=O)[O-])cc1 | 7% (inactive)
12 | COC(=O)c1ccc(/C=C2\N=C(c3ccc(F)cc3)OC2=O)cc1 | 0% (inactive)
13 | O=C(N/N=C/c1ccc(Cl)cc1Cl)c1ccccc1Cl | 5% (inactive)
14 | CCCCNCCCCCOc1ccccc1C(C)C | 5% (inactive)
15 | Cc1[nH]n(-c2ccccc2)c(=O)c1N=Nc1ccccc1Br | 5% (inactive)
16 | Cc1cccc(C(=O)NN=C2CCCCC2)c1 | 7% (inactive)
17 | CCOC(=O)C1=C(C)N=c2s/c(=C\c3ccc(-c4ccc(Cl)c(Cl)c4)o3)c(=O)n2C1c1ccc(OC)c(OC)c1 (stereo unspecified) | 9% (inactive)
18 | O=S(=O)(CCc1nnc(-c2ccc(Br)cc2)o1)c1ccc(Cl)cc1 | 2% (inactive)
19 | Fc1ccc(Br)cc1SCCc1ccccn1 | 0% (inactive)
20 | O=C(Nc1ccc(Cl)c([N+](=O)[O-])c1)c1ccc(-c2ccc(Cl)c(Cl)c2)o1 | 7% (inactive)
21 | O=C(COc1ccc(/C=N/NS(=O)(=O)c2ccccc2)cc1)Nc1ccc(F)cc1 | 4% (inactive)
22 | O=C(NCCSc1ccccn1)c1ccc([N+](=O)[O-])cc1 | 0% (inactive)
23 | O=C1S/C(=C/c2ccc(Br)cc2)C(=O)N1c1ccccc1 | 0% (inactive)

Row | Compound | inhibition
24 | Cc1ccc2c(c1)c(N=NC(=O)COc1ccccc1C)c(O)n2C | 20% (inactive)
25 | Nc1[nH]n(-c2ccccc2)c(=O)c1N=Nc1ccc(Cl)cc1 | 9% (inactive)
26 | CCCOc1ccc(/C=C/C(=O)Nc2ccc(S(=O)(=O)Nc3ncccn3)cc2)cc1OC | 61% (active)
27 | COc1cc(NC(=S)NC(=O)c2ccc(Cl)cc2)ccc1NC(=O)c1cc2ccccc2o1 | 54% (active)
28 | COc1cccc(N2C(=O)/C(=C/c3ccc([N+](=O)[O-])cc3)SC2=S)c1 | 7% (inactive)
29 | O=C(CSc1nc2ccccc2s1)NNC(=S)Nc1ccc(Cl)cc1 | 65% (active)
30 | Cc1ccc(-c2nc3cc(Cl)ccc3o2)cc1NC(=O)c1cccc([N+](=O)[O-])c1 | 57% (active)
31 | O=C(Nc1ccc(I)cc1Cl)c1ccccc1Cl | 37% (inactive)
32 | Cc1ccc(C(=O)Nc2ccc3nn(-c4ccc(F)cc4)nc3c2)cc1[N+](=O)[O-] | 40% (inactive)
33 | Cc1ccc([N+](=O)[O-])cc1-c1[nH]c(-c2cccc(O)c2)nc1-c1ccccc1 | 32% (inactive)
34 | O=C(/C=C/c1ccc(-c2ccccc2[N+](=O)[O-])o1)Nc1ccc(-c2nc3ncccc3o2)cc1 | 16% (inactive)
35 | COc1ccccc1CC(=O)Nc1ccc(F)cc1F | 55% (active)
36 | CCOC(=O)c1c(NC(=O)c2cc(OC)c(OC)c(OC)c2)sc(C(=O)Nc2ccc(OC)cc2OC)c1C | 15% (inactive)
37 | Clc1cc(-c2ccccc2)nc(-c2ccccc2)n1 | 24% (inactive)
38 | Cc1cccc(OCCOC(=O)Nc2ccc(Cl)c(Cl)c2)c1 | 46% (inactive)
39 | CCCCOc1ccc2c(C(F)(F)F)cc(=O)oc2c1 | 9% (inactive)
40 | O=C(c1nn2c(C(F)(F)F)cc(-c3cccs3)nc2c1Br)N1CCOCC1 | 0% (inactive)
41 | O=C1S/C(=C/c2ccccc2F)C(=O)N1CNc1ccc(I)cc1 | 57% (active)
42 | CCOc1ccc(-n2nc3cc(C)c(N)cc3n2)cc1 | 24% (inactive)
43 | Cc1ccc2cc(C)c(NCc3ccccn3)nc2c1 | 6% (inactive)
44 | O=C(Nc1cccc(-c2nc3cc(Cl)ccc3o2)c1)c1cccc(F)c1 | 21% (inactive)
45 | O=C1/C(=C/c2ccc(F)cc2)SC(=S)N1c1ccc(F)cc1 | 17% (inactive)
46 | CCC(Oc1ccccc1)C(=O)Nc1cc(OC)c(Cl)cc1OC (stereo unspecified) | 12% (inactive)

Row | Compound | inhibition
47 | Cc1cc(NC(=O)c2ccc(F)cc2)ccc1NC(=O)c1ccccc1 | 0% (inactive)
48 | Oc1c(Br)ccc(Cl)c1C=Nc1cccc2nsnc12 | 8% (inactive)
49 | O=c1/c(=C/c2ccc(-c3ccccc3)o2)sc2nc3ccccc3n12 | 9% (inactive)
50 | CCc1ccc(C2=NN(c3ccccc3)C(c3cn(-c4ccccc4)nc3-c3cccnc3)C2)cc1 (stereo unspecified) | 20% (inactive)
51 | CCOc1ccc(NC(=O)c2ccc(-c3ccc([N+](=O)[O-])cc3OC)o2)cc1 | 36% (inactive)
52 | CC(=O)C(=Nc1ccc(C)cc1C)NNc1cc(C(N)=O)c(Cl)cc1Cl | 70% (active)
53 | CCSc1nc2c(C)c(O)c(C)cc2[nH]1 | 0% (inactive)
54 | Cc1cc2nc(-c3ccc(NC(=O)c4cccc([N+](=O)[O-])c4C)cc3)oc2cc1C | 15% (inactive)
55 | CCOc1cc(/C=C2/C(=O)NN(c3ccc(I)cc3)C2=O)ccc1O | 11% (inactive)
56 | CCOc1ccc(N2C(=O)NC(=O)/C(=C\c3ccc(Sc4ccccc4)o3)C2=O)cc1 | 15% (inactive)
57 | CC(=O)N1N=C(c2ccc(N(C)C)cc2)CC1c1ccccc1 (stereo unspecified) | 11% (inactive)
58 | CCOC(=O)C1CCN(C(=O)COc2ccc(C)cc2C)CC1 | 4% (inactive)
59 | Cc1cccc(C)c1NC(=O)c1ccc(N(C)S(=O)(=O)c2ccccc2)cc1 | 57% (active)
60 | COc1ccc(NC(=O)CN(c2c(C)n(C)n(-c3ccccc3)c2=O)S(=O)(=O)c2ccccc2)cc1 | 4% (inactive)
61 | Cc1ccc2nc(-c3ccc(Cl)c(NC(=S)NC(=O)c4ccccc4C)c3)oc2c1 | 42% (inactive)
62 | O=C(/C=C/c1ccco1)/C=C/c1ccc(-c2ccc(Br)cc2)o1 | 33% (inactive)
63 | COc1ccc(C(=O)NC(=S)Nc2ccc(-c3nc4cc(Cl)ccc4o3)cc2)cc1[N+](=O)[O-] | 53% (active)
64 | O=C(COC(=O)c1ccccc1Cl)c1ccc(Cl)cc1Cl | 43% (inactive)
65 | COc1ccc(NC(=O)/C(C#N)=C/c2cn(CC(=O)Nc3ccccc3)c3ccccc23)cc1 | 59% (active)
66 | COc1ccc(C(=O)NC(=S)Nc2ccc3oc(-c4cccc(F)c4)nc3c2)cc1OC | 7% (inactive)
67 | O=C(N/N=C/c1ccncc1)c1cccc(I)c1 | 0% (inactive)
68 | N#C/C(=C\c1cccc([N+](=O)[O-])c1)c1nc(-c2cccc([N+](=O)[O-])c2)cs1 | 6% (inactive)
69 | N#Cc1c(-c2ccc(Br)cc2)cc(-c2ccc3c(c2)OCO3)c(C#N)c1N | 48% (inactive)

Row | Compound | inhibition
70 | O=C(COc1ccc(Br)cc1Cl)Nc1ccc2c(c1)OCCO2 | 50% (active)
71 | Cc1cc([N+](=O)[O-])ccc1-c1ccc(C(=O)Nc2ccc(I)cc2Cl)o1 | 24% (inactive)
72 | CS(=O)(=O)N(Cc1ccc(C(=O)Nc2cccc(C(F)(F)F)c2)cc1)c1cccc(Cl)c1 | 0% (inactive)
73 | COC(=O)c1ccccc1NS(=O)(=O)c1ccc(Cl)cc1 | 12% (inactive)
74 | CC1=C(C(=O)OCC(C)C)C(c2cccc(O)c2)C2=C(CC(c3ccc(Cl)cc3)CC2=O)N1 (stereo unspecified) | 21% (inactive)
75 | COc1cccc2c1NC(c1ccc([N+](=O)[O-])cc1)C1CC=CC21 (stereo unspecified) | 51% (active)
76 | Cc1cc2nc3s/c(=C/c4ccc(F)cc4)c(=O)n3c2cc1C | 1% (inactive)
77 | Cc1ccc(/C=C2\SC(=S)N(CCCC(=O)Nc3ccc(C)cc3)C2=O)cc1 | 10% (inactive)
78 | Cc1cccc(NC(=O)c2ncn[nH]2)c1C | 0% (inactive)
79 | Cc1ccc2oc(-c3ccc(NC(=O)/C=C/c4ccccc4)cc3O)nc2c1 | 22% (inactive)
80 | O=C1N=c2ccccc2=C1c1sc(=S)n(-c2ccc(Cl)cc2)c1O | 0% (inactive)
81 | CC(C)(C)c1ccc(S(=O)(=O)N=C2C=CC(=O)C=C2)cc1 | 20% (inactive)
82 | COc1cc(C(=O)NCc2ccc(C(=O)O)cc2)cc(OC)c1OC | 7% (inactive)
83 | CC(=O)Oc1cc(C)cc2oc(=O)c(Cc3ccccc3)c(C)c12 | 23% (inactive)
84 | C=CCNc1nc(-c2ccc(Cl)cc2)nc2ccccc12 | 8% (inactive)
85 | O=C(O)c1c(Br)c(Br)c(Br)c(Br)c1C(=O)NCCC1=CCCCC1 | 0% (inactive)
86 | NN1C(=O)c2ccc3c4c(ccc(c24)C1=O)CC3 | 0% (inactive)
87 | O=C1C(Cl)=C(Cl)C(=O)N1c1cccc(C(F)(F)F)c1 | 6% (inactive)
88 | CCCc1sc(NC(=O)c2ccc(OC)cc2)nc1-c1ccc(Br)cc1 | 42% (inactive)
89 | O=C(Nc1ccccc1I)c1ncn[nH]1 | 54% (active)
90 | CCOc1ccccc1OCCCCOc1c(Cl)cc(C)cc1Cl | 23% (inactive)
91 | O=C(CSc1nc(O)cc(=O)[nH]1)C1CC1 | 11% (inactive)

Reference: PubChem BioAssay AID372 (MTDP, 2006)
